Experimental data published in ChEMBL document CHEMBL1961873, “Compounds: GSK PKIS; Assays: Nanosyn kinase panel” (2012).

Assays:
[1] = target: T1, Ephrin type-B receptor 2 (Homo sapiens) (UniProt P29323); conditions: at 1 µM
T1 sequence (whole entry): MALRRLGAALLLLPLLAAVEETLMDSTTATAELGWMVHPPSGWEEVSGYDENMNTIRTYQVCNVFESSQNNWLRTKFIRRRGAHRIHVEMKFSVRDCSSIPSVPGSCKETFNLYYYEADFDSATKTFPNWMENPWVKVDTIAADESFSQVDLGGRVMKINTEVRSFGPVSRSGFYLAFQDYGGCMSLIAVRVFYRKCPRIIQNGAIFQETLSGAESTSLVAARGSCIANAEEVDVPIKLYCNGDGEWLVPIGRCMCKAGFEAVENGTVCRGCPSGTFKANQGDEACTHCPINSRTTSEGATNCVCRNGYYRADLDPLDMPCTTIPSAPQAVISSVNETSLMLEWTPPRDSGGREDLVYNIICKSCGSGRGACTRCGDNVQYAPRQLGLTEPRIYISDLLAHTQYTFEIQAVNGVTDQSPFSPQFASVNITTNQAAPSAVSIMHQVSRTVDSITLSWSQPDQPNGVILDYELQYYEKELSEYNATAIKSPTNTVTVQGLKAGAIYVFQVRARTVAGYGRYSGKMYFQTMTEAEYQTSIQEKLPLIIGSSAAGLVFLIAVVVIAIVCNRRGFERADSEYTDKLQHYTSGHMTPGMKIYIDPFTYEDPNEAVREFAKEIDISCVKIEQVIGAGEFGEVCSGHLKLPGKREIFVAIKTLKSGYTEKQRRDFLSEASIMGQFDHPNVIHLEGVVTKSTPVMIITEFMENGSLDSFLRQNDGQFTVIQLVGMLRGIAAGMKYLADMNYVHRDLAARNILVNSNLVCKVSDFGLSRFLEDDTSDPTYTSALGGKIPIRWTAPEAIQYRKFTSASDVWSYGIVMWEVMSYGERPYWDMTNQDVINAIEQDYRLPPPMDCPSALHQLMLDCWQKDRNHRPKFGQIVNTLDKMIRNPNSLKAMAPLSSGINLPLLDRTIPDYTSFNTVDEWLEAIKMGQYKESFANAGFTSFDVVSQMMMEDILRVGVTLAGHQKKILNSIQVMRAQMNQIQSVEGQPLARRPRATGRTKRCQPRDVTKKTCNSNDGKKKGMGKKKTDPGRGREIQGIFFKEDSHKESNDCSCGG

[2] = target: T2, Ephrin type-B receptor 3 (Homo sapiens) (UniProt P54753); conditions: at 0.1 µM
T2 sequence (whole entry): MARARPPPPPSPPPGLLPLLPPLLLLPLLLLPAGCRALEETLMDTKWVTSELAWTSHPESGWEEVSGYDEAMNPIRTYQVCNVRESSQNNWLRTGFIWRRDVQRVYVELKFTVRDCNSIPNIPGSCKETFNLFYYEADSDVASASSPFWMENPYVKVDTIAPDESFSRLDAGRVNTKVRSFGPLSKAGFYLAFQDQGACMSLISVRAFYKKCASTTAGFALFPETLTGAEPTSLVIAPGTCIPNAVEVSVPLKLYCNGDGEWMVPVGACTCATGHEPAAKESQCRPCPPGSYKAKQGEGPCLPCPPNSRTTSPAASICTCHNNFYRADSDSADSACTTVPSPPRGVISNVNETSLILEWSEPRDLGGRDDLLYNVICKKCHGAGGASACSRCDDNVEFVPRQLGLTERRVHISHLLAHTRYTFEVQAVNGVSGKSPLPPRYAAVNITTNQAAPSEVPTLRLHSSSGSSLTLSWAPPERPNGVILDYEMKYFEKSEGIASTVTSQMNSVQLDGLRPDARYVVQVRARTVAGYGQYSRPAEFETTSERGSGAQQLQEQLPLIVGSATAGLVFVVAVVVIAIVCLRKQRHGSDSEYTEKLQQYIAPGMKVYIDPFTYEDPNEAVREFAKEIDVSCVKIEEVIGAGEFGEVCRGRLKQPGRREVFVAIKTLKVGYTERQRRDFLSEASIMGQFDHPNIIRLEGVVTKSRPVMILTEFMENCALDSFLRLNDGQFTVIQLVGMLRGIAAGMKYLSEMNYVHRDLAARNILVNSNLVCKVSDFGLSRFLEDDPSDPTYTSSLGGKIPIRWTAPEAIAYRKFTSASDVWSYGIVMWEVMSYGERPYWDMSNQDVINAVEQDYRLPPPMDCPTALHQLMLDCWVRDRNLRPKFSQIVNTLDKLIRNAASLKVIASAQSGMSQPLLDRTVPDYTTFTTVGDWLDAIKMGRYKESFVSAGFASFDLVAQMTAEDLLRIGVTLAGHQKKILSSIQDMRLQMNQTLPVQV

[3] = target: T2, Ephrin type-B receptor 3 (Homo sapiens); conditions: at 1 µM
[4] = target: T3, Ephrin type-B receptor 4 (Homo sapiens) (UniProt P54760); conditions: at 0.1 µM
T3 sequence (whole entry): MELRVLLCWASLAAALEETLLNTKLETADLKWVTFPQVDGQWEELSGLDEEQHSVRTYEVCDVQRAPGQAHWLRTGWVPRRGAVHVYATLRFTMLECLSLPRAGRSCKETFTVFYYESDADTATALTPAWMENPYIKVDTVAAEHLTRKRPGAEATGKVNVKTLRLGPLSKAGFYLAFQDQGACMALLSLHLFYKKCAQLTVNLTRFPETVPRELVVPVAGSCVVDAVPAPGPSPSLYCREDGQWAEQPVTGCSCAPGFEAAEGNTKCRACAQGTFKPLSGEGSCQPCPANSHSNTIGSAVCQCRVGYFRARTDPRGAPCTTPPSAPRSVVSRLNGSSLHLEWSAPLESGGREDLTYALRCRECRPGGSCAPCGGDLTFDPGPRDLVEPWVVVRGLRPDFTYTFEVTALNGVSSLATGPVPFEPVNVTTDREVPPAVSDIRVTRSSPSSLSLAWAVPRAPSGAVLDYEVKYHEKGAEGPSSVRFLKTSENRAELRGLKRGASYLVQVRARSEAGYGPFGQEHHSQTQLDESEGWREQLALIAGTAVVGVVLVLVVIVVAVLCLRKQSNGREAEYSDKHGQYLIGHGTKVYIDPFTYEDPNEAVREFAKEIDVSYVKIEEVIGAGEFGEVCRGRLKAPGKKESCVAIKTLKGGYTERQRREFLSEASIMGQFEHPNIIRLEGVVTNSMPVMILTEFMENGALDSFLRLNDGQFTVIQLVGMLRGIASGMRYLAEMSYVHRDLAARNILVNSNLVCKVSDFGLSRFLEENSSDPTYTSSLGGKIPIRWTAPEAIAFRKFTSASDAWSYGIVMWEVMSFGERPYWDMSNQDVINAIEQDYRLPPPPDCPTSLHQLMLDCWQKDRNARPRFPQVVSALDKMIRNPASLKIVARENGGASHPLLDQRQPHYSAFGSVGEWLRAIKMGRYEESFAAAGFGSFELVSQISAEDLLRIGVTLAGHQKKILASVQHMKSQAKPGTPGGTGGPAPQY

[5] = target: T3, Ephrin type-B receptor 4 (Homo sapiens); conditions: at 1 µM
[6] = target: Receptor tyrosine-protein kinase erbB-2 (Homo sapiens) (UniProt P04626); conditions: at 0.1 µM
Sequence of Receptor tyrosine-protein kinase erbB-2 (Homo sapiens) (P04626 whole entry): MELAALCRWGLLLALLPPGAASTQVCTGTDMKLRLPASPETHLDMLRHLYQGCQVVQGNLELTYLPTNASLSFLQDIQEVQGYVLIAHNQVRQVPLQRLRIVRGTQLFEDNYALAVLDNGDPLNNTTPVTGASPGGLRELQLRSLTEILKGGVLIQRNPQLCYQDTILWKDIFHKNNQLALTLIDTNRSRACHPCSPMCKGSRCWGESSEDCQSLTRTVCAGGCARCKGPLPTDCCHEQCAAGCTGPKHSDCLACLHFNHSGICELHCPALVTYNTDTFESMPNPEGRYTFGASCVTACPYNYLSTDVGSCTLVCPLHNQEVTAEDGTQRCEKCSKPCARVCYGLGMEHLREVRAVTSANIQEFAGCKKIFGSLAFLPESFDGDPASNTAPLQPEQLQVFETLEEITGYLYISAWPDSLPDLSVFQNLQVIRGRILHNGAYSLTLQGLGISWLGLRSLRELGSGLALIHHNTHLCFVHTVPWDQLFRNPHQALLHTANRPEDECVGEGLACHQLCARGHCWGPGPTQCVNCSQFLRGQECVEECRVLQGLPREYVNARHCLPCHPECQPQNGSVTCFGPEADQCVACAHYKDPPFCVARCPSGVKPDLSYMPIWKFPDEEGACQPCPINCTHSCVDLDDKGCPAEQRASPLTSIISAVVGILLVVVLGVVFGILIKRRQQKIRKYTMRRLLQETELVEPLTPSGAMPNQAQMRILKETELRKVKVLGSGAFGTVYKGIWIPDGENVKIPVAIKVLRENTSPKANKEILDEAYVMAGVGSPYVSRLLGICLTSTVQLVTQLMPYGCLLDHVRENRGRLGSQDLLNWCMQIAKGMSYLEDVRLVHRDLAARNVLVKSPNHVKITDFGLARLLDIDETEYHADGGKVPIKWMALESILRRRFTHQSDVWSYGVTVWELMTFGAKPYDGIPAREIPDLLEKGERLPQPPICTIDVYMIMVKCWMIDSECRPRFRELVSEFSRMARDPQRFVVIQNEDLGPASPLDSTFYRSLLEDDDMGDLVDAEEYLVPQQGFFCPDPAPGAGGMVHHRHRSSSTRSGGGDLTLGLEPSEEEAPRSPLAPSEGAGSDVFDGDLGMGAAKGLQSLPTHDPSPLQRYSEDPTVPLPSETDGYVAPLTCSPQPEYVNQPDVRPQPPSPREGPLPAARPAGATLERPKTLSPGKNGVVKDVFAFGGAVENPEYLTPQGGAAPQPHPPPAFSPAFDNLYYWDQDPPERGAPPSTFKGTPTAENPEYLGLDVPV

[7] = target: Receptor tyrosine-protein kinase erbB-2 (Homo sapiens) (UniProt P04626); conditions: at 1 µM
[8] = target: Receptor tyrosine-protein kinase erbB-4 (Homo sapiens) (UniProt Q15303); conditions: at 0.1 µM
Sequence of Receptor tyrosine-protein kinase erbB-4 (Homo sapiens) (Q15303 whole entry): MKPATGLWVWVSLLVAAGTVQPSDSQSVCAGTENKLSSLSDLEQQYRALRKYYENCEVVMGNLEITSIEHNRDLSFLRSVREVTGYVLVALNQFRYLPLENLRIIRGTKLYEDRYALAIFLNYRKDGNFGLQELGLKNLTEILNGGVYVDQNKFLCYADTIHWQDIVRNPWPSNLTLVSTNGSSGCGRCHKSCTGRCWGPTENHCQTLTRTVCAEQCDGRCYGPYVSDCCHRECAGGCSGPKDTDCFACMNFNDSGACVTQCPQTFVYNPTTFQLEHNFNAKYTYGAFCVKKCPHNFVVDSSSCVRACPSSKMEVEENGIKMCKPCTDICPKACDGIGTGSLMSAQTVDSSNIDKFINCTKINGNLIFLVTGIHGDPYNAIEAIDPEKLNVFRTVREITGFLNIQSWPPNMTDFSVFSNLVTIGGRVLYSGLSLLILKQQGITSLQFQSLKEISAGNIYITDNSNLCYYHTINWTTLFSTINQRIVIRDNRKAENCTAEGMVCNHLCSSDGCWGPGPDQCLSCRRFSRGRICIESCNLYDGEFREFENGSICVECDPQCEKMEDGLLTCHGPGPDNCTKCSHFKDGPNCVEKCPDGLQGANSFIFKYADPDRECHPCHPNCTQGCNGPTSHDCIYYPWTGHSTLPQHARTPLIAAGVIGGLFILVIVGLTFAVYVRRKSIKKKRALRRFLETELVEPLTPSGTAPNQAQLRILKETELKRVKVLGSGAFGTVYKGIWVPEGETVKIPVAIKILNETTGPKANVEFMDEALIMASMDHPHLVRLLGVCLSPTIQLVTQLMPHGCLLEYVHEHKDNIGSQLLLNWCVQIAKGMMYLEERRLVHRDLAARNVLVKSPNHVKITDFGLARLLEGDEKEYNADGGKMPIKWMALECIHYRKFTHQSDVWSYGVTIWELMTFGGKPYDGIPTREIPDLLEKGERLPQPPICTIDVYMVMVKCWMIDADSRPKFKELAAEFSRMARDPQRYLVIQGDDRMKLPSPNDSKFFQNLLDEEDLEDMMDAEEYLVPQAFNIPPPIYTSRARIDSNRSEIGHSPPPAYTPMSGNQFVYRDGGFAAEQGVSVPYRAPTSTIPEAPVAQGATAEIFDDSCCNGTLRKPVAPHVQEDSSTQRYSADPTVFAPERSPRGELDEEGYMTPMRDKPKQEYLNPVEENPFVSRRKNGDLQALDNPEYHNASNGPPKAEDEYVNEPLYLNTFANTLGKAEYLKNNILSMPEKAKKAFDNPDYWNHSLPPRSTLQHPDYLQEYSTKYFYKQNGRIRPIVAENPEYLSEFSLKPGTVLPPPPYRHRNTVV

[9] = target: Receptor tyrosine-protein kinase erbB-4 (Homo sapiens) (UniProt Q15303); conditions: at 1 µM
[10] = target: Tyrosine-protein kinase Fer (Homo sapiens) (UniProt P16591); conditions: at 0.1 µM;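 further: reported figures are averaged percent inhibition of FER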
Sequence of Tyrosine-protein kinase Fer (Homo sapiens) (P16591 whole entry, looked up): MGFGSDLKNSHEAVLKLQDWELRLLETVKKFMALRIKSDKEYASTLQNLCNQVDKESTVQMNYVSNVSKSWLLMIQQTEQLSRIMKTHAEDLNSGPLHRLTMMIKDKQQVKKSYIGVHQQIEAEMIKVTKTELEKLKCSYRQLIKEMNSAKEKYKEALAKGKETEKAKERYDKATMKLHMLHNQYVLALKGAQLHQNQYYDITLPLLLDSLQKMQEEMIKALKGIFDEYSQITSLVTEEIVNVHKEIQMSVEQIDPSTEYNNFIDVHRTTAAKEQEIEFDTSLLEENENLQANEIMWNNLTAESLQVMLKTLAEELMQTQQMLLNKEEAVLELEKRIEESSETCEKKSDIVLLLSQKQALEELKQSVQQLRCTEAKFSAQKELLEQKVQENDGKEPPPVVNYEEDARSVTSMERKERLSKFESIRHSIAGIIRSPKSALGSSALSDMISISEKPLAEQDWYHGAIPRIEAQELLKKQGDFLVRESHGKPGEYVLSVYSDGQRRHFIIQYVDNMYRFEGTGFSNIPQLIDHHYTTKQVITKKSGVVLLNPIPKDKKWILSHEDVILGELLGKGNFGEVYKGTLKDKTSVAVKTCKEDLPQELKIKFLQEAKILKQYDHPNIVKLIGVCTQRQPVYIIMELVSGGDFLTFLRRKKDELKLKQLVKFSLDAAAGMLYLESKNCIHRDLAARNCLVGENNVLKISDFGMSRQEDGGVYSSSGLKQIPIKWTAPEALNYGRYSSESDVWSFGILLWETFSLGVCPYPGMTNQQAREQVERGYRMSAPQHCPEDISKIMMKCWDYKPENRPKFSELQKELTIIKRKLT

SMILES	inhibition [1]	inhibition [2]	inhibition [3]	inhibition [4]	inhibition [5]	inhibition [6]	inhibition [7]	inhibition [8]	inhibition [9]	inhibition [10]
O=C1NC(=O)C(c2ccccc2Cl)=C1Nc1cccc(O)c1	7.6%	4.32%	1.16%	1.29%	3.19%	0.64%	-0.2%	8.95%	8.95%	4.57%
CS(=O)(=O)CCNCc1ccc(-c2ccc3ncnc(Nc4ccc(OCc5ccccc5)c(Cl)c4)c3c2)o1	11.5%	-0.46%	2.9%	1.93%	2.4%	21.5%	69.5%	59.8%	88.1%	4.02%
CC1=C(C(=O)Nc2ccc3[nH]ncc3c2)C(c2ccc(F)cc2)NC(=O)N1 (stereo not given)	5.02%	3.4%	1.2%	-1.65%	0.92%	-0.29%	-0.74%	4.16%	5.19%	0.09%
Nc1nc(-c2ccc3c(c2)C(=Cc2cc(Br)c(O)c(Br)c2)C(=O)N3)cs1	-1.17%	-1.61%	-4.71%	-0.3%	-2.45%	-4.27%	2.84%	-6.34%	-0.4%	5.18%
N#Cc1c(NC(=O)c2cccc3ccccc23)sc2c1CCCC2	6.91%	5.39%	3.56%	3.79%	3.28%	1.65%	-0.24%	6.37%	8.55%	2.88%
CCn1c(-c2nonc2N)nc2c(C#CC(C)(C)O)nc(CN3CCCC3)cc21	-4.07%	2.42%	-2.06%	1.15%	0.96%	-1.45%	-6.25%	3.95%	-0.29%	-1.64%
CC(C)=Cc1cccc2c1/C(=N/Nc1ccc(S(N)(=O)=O)cc1)C(=O)N2	5.84%	2.65%	-0.21%	1.72%	2.38%	0.59%	4.72%	5.98%	4.74%	3.57%
COc1cc2ncn(-c3cc(O[C@@H](C)c4ccccc4Cl)c(C(N)=O)s3)c2cc1OC	14.1%	3.27%	3.66%	1.67%	4.23%	0.23%	6.51%	6.3%	14.2%	6.4%
